PubChem BioAssay (Tox21)
Inconclusive results are not listed. Activity calls are given as the source filed them. The call rests on the fitted dose curve; in most records, active means well fitted inhibition curve with a large enough effect in the signal ratio in the repeat runs (not every such curve was filed as active); inconclusive means weak or mixed curves; inactive means flat fitted curve, though single readings scatter; the % refers to the signal ratio.

The compounds below were run against Progesterone receptor (Homo sapiens) (UniProt P06401) (assay: qHTS assay to identify small molecule antagonists of the progesterone receptor (PR) signaling pathway (AID 1346795)). Settings: PR-UAS-bla HEK293T, beta-lactamase FRET ratio, 16 h; series mostly up to 92.4 µM.
Progesterone receptor (Homo sapiens), sequence (P06401 whole entry, looked up): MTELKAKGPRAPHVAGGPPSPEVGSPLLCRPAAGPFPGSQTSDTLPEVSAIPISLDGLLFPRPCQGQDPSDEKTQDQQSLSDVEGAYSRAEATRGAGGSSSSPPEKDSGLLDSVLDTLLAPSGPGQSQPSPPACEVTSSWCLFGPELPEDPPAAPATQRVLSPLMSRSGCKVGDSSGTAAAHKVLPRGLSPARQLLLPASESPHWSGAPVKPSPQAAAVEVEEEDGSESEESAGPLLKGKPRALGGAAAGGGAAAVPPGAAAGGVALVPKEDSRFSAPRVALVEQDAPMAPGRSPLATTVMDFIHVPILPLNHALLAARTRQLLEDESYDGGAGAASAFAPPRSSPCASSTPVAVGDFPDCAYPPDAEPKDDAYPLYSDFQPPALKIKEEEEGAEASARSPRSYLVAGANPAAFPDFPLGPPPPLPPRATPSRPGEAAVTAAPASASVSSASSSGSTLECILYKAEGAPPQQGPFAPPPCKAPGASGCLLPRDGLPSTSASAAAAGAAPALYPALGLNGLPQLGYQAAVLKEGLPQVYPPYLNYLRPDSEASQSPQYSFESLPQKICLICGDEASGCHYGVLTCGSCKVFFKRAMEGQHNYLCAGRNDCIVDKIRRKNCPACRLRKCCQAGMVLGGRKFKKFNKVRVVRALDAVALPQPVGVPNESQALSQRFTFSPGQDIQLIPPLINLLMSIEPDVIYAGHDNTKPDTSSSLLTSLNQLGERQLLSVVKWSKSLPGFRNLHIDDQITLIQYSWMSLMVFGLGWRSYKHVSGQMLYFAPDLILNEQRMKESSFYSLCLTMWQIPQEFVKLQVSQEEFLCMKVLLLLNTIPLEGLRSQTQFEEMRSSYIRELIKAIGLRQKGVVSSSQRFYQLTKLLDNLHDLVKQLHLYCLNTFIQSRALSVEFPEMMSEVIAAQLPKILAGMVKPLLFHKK
From the text: National Center for Advancing Translational Sciences [NCATS]
NIH Chemical Genomics Center [NCGC]
U.S. Environmental Protection Agency [EPA]
National Institutes of Environmental Health Sciences [NIEHS]
National Toxicology Program [NTP]
U.S. Food and Drug Administration [FDA]
Progesterone receptor (PR), a nuclear hormone receptor, plays an important role in development, metabolic homeostasis and reproduction. […] Endocrine disrupting chemicals (EDCs) and their interactions with steroid hormone receptors like PR causes disruption of normal endocrine function. To identify the compounds that inhibit PR signaling, a PR-UAS-bla GripTite cell line i.e. PR-UAS-bla HEK293T (Invitrogen, Carlsbad, CA, USA) containing a beta-lactamase reporter gene under the control of an Upstream Activator Sequence (UAS) was used to screen Tox21 10K compound library.
Tox21 Assay Protocol Summary:
PR-UAS-bla HEK293T cells were dispensed at 3,000 cells/4 uL of assay medium containing 2% charcoal stripped FBS per well into black wall/clear-bottom 1536-well plates using a Multidrop Combi (ThermoFisher Scientific, Waltham, MA) dispenser. After the assay plates were incubated at a 37C and 5% CO2 for 6 hr, 23 nL of compounds dissolved in DMSO, positive controls or DMSO only was transferred to the assay plate by a Pintool station (Kalypsys, San Diego, CA), followed by addition of 1 uL (1nM as final concentration) of Promegestone (R5020) in assay medium using a BioRAPTR FRD (Flying Reagent Dispenser, Aurora Discovery, San Diego, CA). The plates were incubated at 37C and 5% CO2 for 16 hr. Then 1 uL of LiveBLAzer B/G FRET substrate was added using a FRD. After the plates were incubated at room temperature for 2 hours, fluorescence intensity was measured by an Envision plate reader (PerkinElmer, Shelton, CT).

Which outcome does the source give for `Nc1ccc(O)c(C(=O)O)c1` here?
Its outcome is “inactive”.

`COc1ccc2[nH]cc(CCNC(C)=O)c2c1` was tested. Which outcome did it give?
The outcome was “inactive”.

Which outcome does the source give for `O=C(C1CCCCC1)N1CC(=O)N2CCc3ccccc3C2C1` (stereo not given) here?
Its outcome is “inactive”.

How did the outcome turn out when `CCCN(CCC)S(=O)(=O)c1ccc(C(=O)O)cc1` was run?
Its outcome is “inactive”.

`CCCNC(=O)NS(=O)(=O)c1ccc(Cl)cc1` was tested. Which outcome did it give?
The outcome was “inactive”.

How did the outcome turn out when `NS(=O)(=O)c1cc(C(=O)O)c(NCc2ccco2)cc1Cl` was run?
Its outcome is “inactive”.

For `Cn1cc[nH]c1=S`, which outcome is on record?
Its outcome is “inactive”.

With `Nc1ccc(S(=O)(=O)Nc2nccs2)cc1` as the compound, how does the outcome read?
Its outcome is “inactive”.

For `CCOc1ccc(NC(=O)CC(C)O)cc1` (stereo not given), which outcome is on record?
The outcome was “inactive”.

`O=C(O)c1cccc([N+](=O)[O-])c1` was tested. Which outcome did it give?
Its outcome is “inactive”.

`O=C(O)c1cc(N=Nc2ccc(S(=O)(=O)Nc3ccccn3)cc2)ccc1O` was tested. Which outcome did it give?
Its outcome is “inactive”.

Which outcome does the source give for `Nc1ccc(C(=O)O)cc1` here?
Its outcome is “inactive”.

`CC(C)(Oc1ccc(C2CC2(Cl)Cl)cc1)C(=O)O` (stereo not given) was tested. Which outcome did it give?
The outcome was “inactive”.

Which outcome does the source give for `NNC(=O)c1ccncc1` here?
The outcome was “inactive”.

For `O=C(O)CCCCC(=O)O`, which outcome is on record?
The outcome was “inactive”.

For `O=C(O)CCC(=O)O`, which outcome is on record?
Its outcome is “inactive”.

How did the outcome turn out when `Cc1cc(=O)[nH]c(=S)[nH]1` was run?
The outcome was “inactive”.

Which outcome does the source give for `O=C1CN(/N=C/c2ccc([N+](=O)[O-])o2)C(=O)N1` here?
Its outcome is “inactive”.

How did the outcome turn out when `CC(=O)OCC(COC(C)=O)OC(C)=O` was run?
The outcome was “inactive”.

`NC(N)=O` was tested. Which outcome did it give?
The outcome was “inactive”.

How did the outcome turn out when `Cc1noc(NS(=O)(=O)c2ccc(N)cc2)c1C` was run?
Its outcome is “inactive”.

For `O=S(=O)(O)NC1CCCCC1`, which outcome is on record?
Its outcome is “inactive”.

Which outcome does the source give for `CCCCCCCCCCCCCCCC(=O)O` here?
The outcome was “inactive”.

`O=C(c1ccccc1)c1ccccc1` was tested. Which outcome did it give?
Its outcome is “inactive”.

How did the outcome turn out when `CC(=O)NS(=O)(=O)c1ccc(N)cc1` was run?
Its outcome is “inactive”.

`NC(=O)NC1NC(=O)NC1=O` (stereo not given) was tested. Which outcome did it give?
Its outcome is “inactive”.

How did the outcome turn out when `Cc1ccc(C)c(OCCCC(C)(C)C(=O)O)c1` was run?
Its outcome is “inactive”.

`CNC[C@H](O)c1cccc(O)c1` was tested. Which outcome did it give?
The outcome was “inactive”.

With `CC(C)[C@@H]1CC[C@@H](C)C[C@H]1O` as the compound, how does the outcome read?
The outcome was “inactive”.

`CC1(C)[C@@H]2CC[C@@]1(C)C(=O)C2` was tested. Which outcome did it give?
Its outcome is “inactive”.

Which outcome does the source give for `COc1c2occc2cc2ccc(=O)oc12` here?
The outcome was “inactive”.

For `CCC1(c2ccccc2)C(=O)NCNC1=O`, which outcome is on record?
Its outcome is “inactive”.

How did the outcome turn out when `Cc1ccc(S(=O)(=O)NC(=O)NN2CCCCCC2)cc1` was run?
Its outcome is “inactive”.

How did the outcome turn out when `CCCCC1C(=O)N(c2ccccc2)N(c2ccccc2)C1=O` was run?
Its outcome is “inactive”.

With `NC(=O)c1cnccn1` as the compound, how does the outcome read?
The outcome was “inactive”.

With `CC(O)CN(CCN(CC(C)O)CC(C)O)CC(C)O` (stereo not given) as the compound, how does the outcome read?
The outcome was “inactive”.

How did the outcome turn out when `O=C(c1ccccc1)C(O)c1ccccc1` (stereo not given) was run?
The outcome was “inactive”.

`Nc1ccc(S(=O)(=O)c2ccc(N)cc2)cc1` was tested. Which outcome did it give?
Its outcome is “inactive”.

How did the outcome turn out when `CC(O)CO` (stereo not given) was run?
The outcome was “inactive”.

Which outcome does the source give for `CCCCOC(=O)CC(CC(=O)OCCCC)(OC(C)=O)C(=O)OCCCC` here?
The outcome was “inactive”.
